HCT116 bCat-KO: beta-catenin-lacking colon tumor cell growth suppression. HCT116 beta-catenin knockout viability, CellTiter-Glo, 60 h; hits give low values. AID 818. actives 1.5% (n = 140,000). viability, % at 10 µM;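 active means viability at or under a set limit, the compound median less 4 SD, cut at about 6% in these data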;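 further: 0% = Hyamine 1622 control at 20 µM and 100% = untreated cell control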
L major viab: Leishmania major promastigote growth inhibition. Leishmania major promastigotes, resazurin fluorescence viability. inhibition, % at 10 µM. actives 9% (n = 200,000); in the data active means inhibition above about 50%;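 further: promastigotes grown with compound for 44 hours at 28 °C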
INS promoter inh: TRM-6 insulin promoter activity inhibition; TRM-6 cells (human fetal islet line), insulin promoter-eGFP reporter, imaging; reporter expression induced with tamoxifen; inhibition, % at 2 µM; actives 0.9% (n = 130,000); AID 1273;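 active means inhibition above the mean plus 3 SD, with well images judged a real hit on visual review, cut at about 60% in these data, passing the limit was not always enough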
ROMK mod: modulates human ROMK potassium channel activity | B-score at 10 µM | actives 2% (n = 130,000) | Tet-inducible ROMK, thallium flux fluorescence; actives lie on both sides | AID 1918 | P48048;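 active means signal ratio slope over the read window, or its plate-corrected B-score, at least 3 SD from the plate mean, either direction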;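 further: B-score of the F/F0 ratio slope over 7 to 12 s after thallium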
p97 inhibitor: inhibitors of human p97 ATPase. P55072. actives 0.42% (n = 220,000). inhibition, % at 8 µM. recombinant p97 ATPase, Kinase-Glo ATP luminescence, 3 h; in the data active means inhibition above about 15%;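 further: 0% = DMSO vehicle and 100% = wells lacking enzyme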
Target sequence (P55072 whole entry, looked up): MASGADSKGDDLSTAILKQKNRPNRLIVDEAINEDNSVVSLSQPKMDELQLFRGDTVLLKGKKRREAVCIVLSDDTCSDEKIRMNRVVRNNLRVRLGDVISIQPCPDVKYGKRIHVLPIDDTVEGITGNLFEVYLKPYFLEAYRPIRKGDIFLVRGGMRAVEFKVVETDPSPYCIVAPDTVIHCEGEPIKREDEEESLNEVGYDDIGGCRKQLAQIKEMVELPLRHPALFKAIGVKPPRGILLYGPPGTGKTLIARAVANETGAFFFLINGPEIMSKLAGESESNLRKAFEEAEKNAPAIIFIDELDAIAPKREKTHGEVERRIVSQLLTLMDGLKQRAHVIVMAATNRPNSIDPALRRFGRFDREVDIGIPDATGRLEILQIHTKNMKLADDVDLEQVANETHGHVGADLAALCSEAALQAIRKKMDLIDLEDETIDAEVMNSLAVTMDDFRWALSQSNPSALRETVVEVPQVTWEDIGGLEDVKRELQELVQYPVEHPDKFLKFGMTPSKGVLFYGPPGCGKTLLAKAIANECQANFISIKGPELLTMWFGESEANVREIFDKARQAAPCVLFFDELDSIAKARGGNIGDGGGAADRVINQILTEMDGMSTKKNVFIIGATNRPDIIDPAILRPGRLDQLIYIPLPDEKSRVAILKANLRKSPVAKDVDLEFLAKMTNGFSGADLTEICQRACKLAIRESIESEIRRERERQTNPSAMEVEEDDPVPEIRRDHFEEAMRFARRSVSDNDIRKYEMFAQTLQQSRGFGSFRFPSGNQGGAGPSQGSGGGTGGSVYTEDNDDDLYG
HCT116 PTEN-null: growth suppressors of cells with PTEN tumor suppressor deletion | HCT116 PTEN-null viability, CellTiter-Glo, 60 h; hits give low values | viability, % at 10 µM | actives 1.2% (n = 140,000);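 active means viability at or below a set limit, 4 SD under the median of all tested compounds, cut at about 3.7% in these data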;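 further: PTEN knockout HCT116 line with beta catenin targeted HCT116 as companion control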
* hit, by the source's call; / = no result shown. The list is not random: actives were taken first. Their share in the collection is about 10%.

SMILES	HCT116 bCat-KO	L major viab	INS promoter inh	ROMK mod	p97 inhibitor	HCT116 PTEN-null
O=C(Cn1cc([N+](=O)[O-])nc1[N+](=O)[O-])N1CCN(c2ccccc2)CC1	/	100*	/	-0.7	8	/
CCOc1cc(/C=N/NC(=O)CN2CCOCC2)ccc1OCc1ccccc1	99	6	/	-0.88	-1	104
CC1=C(C#N)C(c2ccc(O)cc2)C2=C(CCCC2=O)N1 (centres undefined)	/	-4	/	0.0056	6	/
CCCCCc1nnc(NC(=O)Cn2cnc3ccccc3c2=O)s1	88	11	35	0.46	9	100
Oc1ccc(CNc2ccccc2F)c2cccnc12	16	73*	/	0.36	2	13
CNC(=O)c1ccsc1NC(=O)c1ccc2c(c1)CCCC2	67	21	76*	0.95	-2	68
Fc1ccc(-n2cc(-c3ccccc3)c3c(N4CCOCC4)ncnc32)cc1	/	3	-93	-0.79	5	/
Cn1cccc1Cc1nnc(SCC(=O)Nc2cccc(Cl)c2)n1-c1ccc(F)cc1	52	62*	/	/	5	44
COc1ccc(CNC(=O)CSc2nc3[nH]ncc3c(=O)n2-c2ccccc2Br)cc1	/	-3	-3	0.24	1	/
Cc1cc(N)n2ncc(-c3ccccc3)c2n1	90	15	87*	0.043	12	102
COc1ccc(S(=O)(=O)n2nc(-c3ccc(Cl)cc3)cc2N)cc1	/	/	/	0.0029	-4	/
O=C(N1CCCC1)C(F)(F)Oc1ccc(F)cc1	/	-2	/	0.58	-1	/
CCCCN(C)S(=O)(=O)c1ccc(C(=O)Nc2nnc(CSC)o2)cc1	23	48	9	/	-8	22
Cc1ccc(Sc2nc3ccc(C)cn3c(=O)c2/C=N/O)cc1	/	14	/	-1.2	-2	/
Cn1c(SCc2ccc(F)cc2)nnc1-c1cccs1	102	7	71*	-0.045	6	105
N#Cc1c(N(CCO)CCO)nc(N)c2c(N)nc3c(c12)CC(=O)N3Cc1cccs1	/	/	/	/	29*	/
CCC(Oc1ccccc1)C(=O)N1CCN(C(=O)C(CC)Oc2ccccc2)CC1 (centres undefined)	87	14	-23	-0.37	-1	88
CC(=O)CCc1c(C)c2cc(C)ccc2[nH]c1=O	86	6	70*	/	-1	101
Cc1nc(C)c(/C(O)=C\c2nc3ccc([N+](=O)[O-])cc3oc2=O)o1	/	/	/	/	4	/
O=C(COC(=O)c1ccc(Cl)c([N+](=O)[O-])c1)Nc1ccccc1OC(F)F	85	58*	23	-0.51	-3	95
CC(C)(O)C#Cc1ccc(CN2CCCC(CO)(Cc3cccc(Cl)c3)C2)cc1 (centres undefined)	/	97*	/	-0.13	0	/
O=C(CN(C1CCCCC1)C1CCCCC1)N1CCc2ccccc2C1	53	64*	8	-1.8	1	45
COc1ccc(OCc2cc(-c3ccc(Cl)cc3)no2)cc1	/	-3	31	0.021	1	/
Cc1ccc(-c2cc3nc(-c4ccccc4)cc(N)n3n2)cc1	96	4	12	/	3	99
Cn1nc(-c2ccc(Cl)cc2)cc1NC(=O)CCCC(=O)O	/	/	/	/	8	/
SMILES	HCT116 bCat-KO	L major viab	INS promoter inh	ROMK mod	p97 inhibitor	HCT116 PTEN-null
COc1cc(/C=C/c2c([N+](=O)[O-])c(=O)n(C)c(=O)n2C)cc(OC)c1OC	78	79*	10	0.87	5	69
c1ccc(Cc2noc(CN3CCN(CCOc4ccccc4)CC3)n2)cc1	/	75*	/	-0.0001	-1	/
COc1cc(/C=C(/C#N)c2nc3ccccc3[nH]2)ccc1OCC(=O)Nc1ccccc1C(C)C	1.2*	40	19	/	4	0.7*
Cc1ccc(S(=O)(=O)N2CN(Cc3ccco3)c3nc4ccccc4nc32)cc1	85	58*	39	/	3	77
CC12CCC(C(=O)N(NC(=O)c3cc(Cl)ccc3O)C1=O)C2(C)C (centres undefined)	86	-6	-77	2.1	-1	98
Cc1ccc2c(c1)C(c1ccccc1)N(C(=O)c1ccc3c(c1)OCO3)CC(=O)N2 (centres undefined)	/	/	/	-1.9	-2	/
CCOC(=O)c1sc(-c2ccc(Cl)cc2Cl)nc1O	/	/	/	/	6	/
Cc1nc2ccccc2nc1CN1CCC(CO)(CC2CCCCO2)CC1 (centres undefined)	/	69*	/	0.76	1	/
CCN(CC)S(=O)(=O)c1ccc(N2CCOCC2)c(NC(=O)CC(C)(C)C)c1	/	/	/	/	-6	/
CCCNc1nc(Nc2ccc(C)cc2)nc(N2CCCC2)n1	57	89*	35	/	-3	61
COCCNC(=S)N1CCc2cc(OC)c(OC)cc2C1c1cccs1 (centres undefined)	/	12	-36	0.73	0	/
